Nine molecules from PubChem BioAssay (NCI) can be followed below.

The panel holds about 83,000 compounds, 20% with a hit somewhere; the sample as a whole holds those more often.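 48-hour exposure, single concentration, 96-well plates; percent growth endpoint where 0 means no net growth. Active: below 10.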 Values without a mark were called inactive. Calls of active or inactive are those of the source.

Test systems include SR leukemia; OVCAR-8 ovarian; OVCAR-5 ovarian; OVCAR-4 ovarian; SK-OV-3 ovarian; IGROV1 ovarian; OVCAR-3 ovarian; HS 578T breast; NCI/ADR-RES ovarian; T-47D breast; BT-549 breast; MDA-MB-435 melanoma; SW-620 colon; MCF7 breast; HCT-116 colon; HCC-2998 colon; KM12 colon.
Assay in all cases: NCI-60 one-dose screen, 48 h (100 = growth as untreated, 0 = no growth, -100 = all killed)
Holding throughout (details): 10 µM unless noted

With `Cc1nn(-c2ccccc2)c(-n2ccnc2)c1/C=N/Nc1nc(-c2ccc(Cl)c(Cl)c2)cs1`, the growth with SR leukemia was 41.2%; with OVCAR-8 ovarian, 20%; in the test on OVCAR-5 ovarian it was 71.8%; in the test with OVCAR-4 ovarian it was -22.1% (active); in the test with SK-OV-3 ovarian, 89.5%; with IGROV1 ovarian, 60.9%. Also, the growth with OVCAR-3 ovarian is -69.4% (active); in the test on HS 578T breast, 42%; with NCI/ADR-RES ovarian, -9.8% (active); in the test on T-47D breast it was 28.7%; in the test with BT-549 breast, 71.5%; in the test with MDA-MB-435 melanoma, 66.2%. Besides, the growth in the test with SW-620 colon is 30.6%; in the test with MCF7 breast, 17.1%; in the test on HCT-116 colon it was 0.896% (active); with HCC-2998 colon, 63.5%; with KM12 colon it was 66.7%.

Take `CCOC(=O)c1sc2ncc(-c3ccc(OC)cc3)n2c1C`: the growth with SR leukemia was 104%; in the test on OVCAR-8 ovarian, 91.6%; with OVCAR-5 ovarian it was 105%; in the test with OVCAR-4 ovarian, 97.5%; with SK-OV-3 ovarian it was 78.7%; with IGROV1 ovarian, 81.4%. The growth in the test with OVCAR-3 ovarian is 108%; with HS 578T breast, 94.1%; in the test with NCI/ADR-RES ovarian it was 92.3%; in the test with T-47D breast, 93.6%; in the test on BT-549 breast, 102%; in the test on SW-620 colon, 94.1%. The growth was 89.9% in the test with MCF7 breast, 92.4% in the test with HCT-116 colon, 105% in the test on HCC-2998 colon and 101% in the test on KM12 colon.

Regarding `COc1ccc2sc3c(NCCCNCCO)nc4ccccc4c3c(=O)c2c1`, the growth is -46.9% (active) in the test on SR leukemia; 54.6% in the test with OVCAR-8 ovarian; 84.2% with OVCAR-5 ovarian; 4.38% (active) in the test with OVCAR-4 ovarian; 85.7% in the test with SK-OV-3 ovarian; 45.9% in the test with IGROV1 ovarian. Moreover, the growth is 0.904% (active) in the test on OVCAR-3 ovarian; 53% in the test with HS 578T breast; 63.8% in the test with NCI/ADR-RES ovarian; 86.5% with T-47D breast; 81.7% in the test on BT-549 breast; 10.6% in the test on MDA-MB-435 melanoma. Also, the growth in the test with SW-620 colon was -83.2% (active); in the test with MCF7 breast, 25.7%; in the test with HCT-116 colon, -79.3% (active); in the test with HCC-2998 colon it was -84.3% (active); in the test on KM12 colon it was -15.6% (active).

As to `COc1cccc2c(=O)c3c(sc12)c(NCCCN)nc1ccccc13`, the growth in the test with SR leukemia was -7.22% (active); in the test with OVCAR-8 ovarian, 34.8%; in the test with OVCAR-5 ovarian it was 77.9%; in the test with OVCAR-4 ovarian, 21.8%; in the test on SK-OV-3 ovarian, 64.7%; in the test on IGROV1 ovarian, 39.3%. Also, the growth in the test on OVCAR-3 ovarian was 39.1%; in the test with HS 578T breast, 60%; in the test with NCI/ADR-RES ovarian it was 46%; in the test on T-47D breast it was 82.6%; in the test on BT-549 breast, 90.4%; in the test on MDA-MB-435 melanoma, 33.9%. The growth is -48.7% (active) in the test on SW-620 colon; 24.9% with MCF7 breast; -73.9% (active) in the test on HCT-116 colon; -57.3% (active) with HCC-2998 colon; 13% with KM12 colon.

With `COc1ccc(C(=O)COC(=O)[C@H](C[Se][Se]C[C@H](NC(=O)c2ccc(Br)cc2F)C(=O)OCC(=O)c2ccc(OC)cc2)NC(=O)c2ccc(Br)cc2F)cc1`, the growth in the test on SR leukemia is -17.1% (active); in the test on OVCAR-8 ovarian, -64.2% (active); in the test with OVCAR-5 ovarian, -68.2% (active); with OVCAR-4 ovarian it was -87.9% (active); in the test with SK-OV-3 ovarian, -91.9% (active); in the test with IGROV1 ovarian, -86.1% (active). Further, the growth with OVCAR-3 ovarian is -86.3% (active); with HS 578T breast, -6.55% (active); in the test on NCI/ADR-RES ovarian, -60% (active); in the test on T-47D breast, -33.1% (active); with BT-549 breast, -89.6% (active); in the test on MDA-MB-435 melanoma it was 3.85% (active). Moreover, the growth in the test on SW-620 colon is -59.7% (active); with MCF7 breast, -57.3% (active); in the test on HCT-116 colon, -69.1% (active); with HCC-2998 colon it was -64.1% (active); in the test with KM12 colon, -81.6% (active).

For `CCOC(=O)C1=C(N)Oc2c(sc3c(CC)cccc23)C1c1ccc(F)cc1` (stereo not drawn), the growth with SR leukemia is 27.2%; in the test with OVCAR-8 ovarian, 45.2%; in the test with OVCAR-5 ovarian it was 56.2%; with OVCAR-4 ovarian, 58.7%; in the test with SK-OV-3 ovarian, 50.6%; with IGROV1 ovarian it was 29.3%. Also, the growth in the test on OVCAR-3 ovarian is -6.19% (active); in the test on HS 578T breast it was 23.9%; in the test on NCI/ADR-RES ovarian, 32.2%; with T-47D breast, 26.8%; in the test on BT-549 breast it was 73.6%; in the test with SW-620 colon it was 22.3%. Besides, the growth is 10.2% with MCF7 breast, 25.5% in the test on HCT-116 colon, 61.4% with HCC-2998 colon and 24% in the test on KM12 colon.

Consider `CCCCn1c(=O)c(-c2cc(-c3ccc(Cl)cc3)nc(-c3ccc(Cl)cc3)c2)cc2cc(C)ccc21`, for which the growth in the test on SR leukemia was 109%; in the test with OVCAR-8 ovarian, 100%; in the test with OVCAR-5 ovarian, 100%; with OVCAR-4 ovarian, 110%; in the test on SK-OV-3 ovarian, 115%; with IGROV1 ovarian, 96.4%. In addition, the growth with OVCAR-3 ovarian was 112%; in the test on HS 578T breast, 99.1%; with T-47D breast, 95.8%; in the test with BT-549 breast it was 103%; in the test on MDA-MB-435 melanoma, 104%; in the test with SW-620 colon, 99.6%. Also, the growth in the test with MCF7 breast was 97.6%; in the test on HCT-116 colon, 99.8%; with HCC-2998 colon, 105%; in the test on KM12 colon, 102%.

Turning to `Cc1ccc(NC2=C(Cl)C(=O)c3nc(C)ccc3C2=O)cc1`, the growth in the test with SR leukemia was 21.8%; in the test on OVCAR-8 ovarian, -49.4% (active); in the test with OVCAR-5 ovarian, -11.6% (active); in the test with OVCAR-4 ovarian it was -97.9% (active); with SK-OV-3 ovarian it was 88.7%; with IGROV1 ovarian, -75.5% (active). In addition, the growth with OVCAR-3 ovarian is -76.7% (active); in the test on HS 578T breast, 27.9%; with NCI/ADR-RES ovarian, 30.6%; in the test with T-47D breast it was -47.5% (active); in the test with BT-549 breast, 44.9%; in the test on SW-620 colon it was -30.7% (active). Besides, the growth with MCF7 breast was -66.1% (active); in the test with HCT-116 colon, -39.5% (active); in the test on HCC-2998 colon, 4.99% (active); in the test with KM12 colon it was 36.6%.

In the case of `Nc1nc2ccccc2c2c(=O)c3cc(F)ccc3sc12`, the growth is 101% in the test on SR leukemia; 106% in the test with OVCAR-8 ovarian; 102% with OVCAR-5 ovarian; 101% in the test on OVCAR-4 ovarian; 108% in the test with SK-OV-3 ovarian; 113% in the test on OVCAR-3 ovarian. The growth in the test with HS 578T breast was 101%; in the test on NCI/ADR-RES ovarian, 97.5%; with T-47D breast, 84.3%; with BT-549 breast it was 106%; in the test on MDA-MB-435 melanoma, 98.6%; in the test on SW-620 colon it was 107%. Moreover, the growth in the test on MCF7 breast was 34.4%; in the test on HCT-116 colon it was 99.4%; in the test on HCC-2998 colon it was 96.6%; with KM12 colon it was 99%.
